Measurements from PubChem BioAssay (NCI).
Where “and” joins values, the source holds several entries; their conditions need not be identical. Equal values may be shown once. Compounds without any hit were thinned out: in the full panel of roughly 83,000, 20% have a hit.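 Cells were grown in 96-well plates and exposed to the test compound at a single concentration for 48 hours; results are reported as percent growth, with values below 10 considered active.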 Calls of active or inactive are those of the source.

What was measured:
Test in all cases: NCI-60 one-dose screen, 48 h (100 = growth as untreated, 0 = no growth, -100 = all killed)
SR leukemia = conditions: 10 µM unless noted
RPMI-8226 leukemia = conditions: 10 µM unless noted
OVCAR-8 ovarian = conditions: 10 µM unless noted
OVCAR-5 ovarian = conditions: 10 µM unless noted
OVCAR-4 ovarian = conditions: 10 µM unless noted
SK-OV-3 ovarian = conditions: 10 µM unless noted
IGROV1 ovarian = conditions: 10 µM unless noted
OVCAR-3 ovarian = conditions: 10 µM unless noted
HS 578T breast = conditions: 10 µM unless noted
NCI/ADR-RES ovarian = conditions: 10 µM unless noted
T-47D breast = conditions: 10 µM unless noted
BT-549 breast = conditions: 10 µM unless noted
SW-620 colon = conditions: 10 µM unless noted
MCF7 breast = tested on: MCF7 breast
HCT-116 colon = conditions: 10 µM unless noted
HCC-2998 colon = conditions: 10 µM unless noted
KM12 colon = conditions: 10 µM unless noted
MDA-MB-435 melanoma = conditions: 10 µM unless noted

Structure (SMILES)	growth (SR leukemia)	growth (RPMI-8226 leukemia)	growth (OVCAR-8 ovarian)	growth (OVCAR-5 ovarian)	growth (OVCAR-4 ovarian)	growth (SK-OV-3 ovarian)	growth (IGROV1 ovarian)	growth (OVCAR-3 ovarian)	growth (HS 578T breast)	growth (NCI/ADR-RES ovarian)	growth (T-47D breast)	growth (BT-549 breast)	growth (SW-620 colon)	growth (MCF7 breast; 10 µM unless noted)	growth (HCT-116 colon)	growth (HCC-2998 colon)	growth (KM12 colon)	growth (MDA-MB-435 melanoma)	growth (MCF7 breast; 10 µM)	growth (MCF7 breast; 100 µM)
NC(=O)NCCCC(N)C(=O)O (centres undefined)	84% (inactive)	96.5% (inactive)	98% (inactive)	113% (inactive)	112% (inactive)	100% (inactive)	91.5% (inactive)	106% (inactive)	106% (inactive)	102% (inactive)	88.4% (inactive)	95.7% (inactive)	107% (inactive)	101% (inactive)	104% (inactive)	110% (inactive)	101% (inactive)			
O=C1C=C(Nc2ccccc2)c2ccccc2C1=O	84.5% (inactive)		31.7% (inactive) and 94.3% (inactive)	90.2% (inactive) and 109% (inactive)	44.4% (inactive) and 82.5% (inactive)	108% (inactive) and 90.9% (inactive)	65.5% (inactive) and 85.3% (inactive)	6.63% (active) and 35.4% (inactive)	94.8% (inactive) and 88.6% (inactive)	25.1% (inactive) and 91.4% (inactive)	77.2% (inactive) and 102% (inactive)	84.3% (inactive) and 100% (inactive)	31.5% (inactive) and 94% (inactive)	12.9% (inactive) and 78.4% (inactive)	6.58% (active) and 92.8% (inactive)	54.3% (inactive) and 90.5% (inactive)	65.6% (inactive) and 84.4% (inactive)	-88% (active) and 99% (inactive)		
CC(=O)NCC(=O)c1ccc([N+](=O)[O-])cc1	104% (inactive)	104% (inactive)	103% (inactive)	103% (inactive)	113% (inactive)	108% (inactive)	107% (inactive)	105% (inactive)	106% (inactive)	104% (inactive)	86.3% (inactive)	107% (inactive)	99.5% (inactive)	96.5% (inactive)	106% (inactive)	109% (inactive)	103% (inactive)			
NC1CCC(C(=O)O)CC1 (centres undefined)	111% (inactive) and 105% (inactive)	93.2% (inactive) and 75.8% (inactive)	109% (inactive) and 113% (inactive)	93.9% (inactive) and 100% (inactive)	107% (inactive) and 103% (inactive)	101% (inactive) and 106% (inactive)	115% (inactive) and 111% (inactive)	103% (inactive) and 107% (inactive)	86.4% (inactive) and 94.8% (inactive)	110% (inactive) and 107% (inactive)	90.5% (inactive) and 95.8% (inactive)		93.7% (inactive) and 100% (inactive)	96% (inactive) and 95.2% (inactive)	94.9% (inactive) and 99.3% (inactive)	111% (inactive) and 100% (inactive)	107% (inactive) and 108% (inactive)	106% (inactive)		
CN(C)c1ccc(/C=C\C(=O)c2ccccc2)cc1	3.11% (active) and 59.4% (inactive) and 24.9% (inactive)		102% (inactive) and 93.9% (inactive) and 92.6% (inactive)	106% (inactive) and 110% (inactive) and 99% (inactive)	105% (inactive) and 109% (inactive) and 104% (inactive)	92.3% (inactive) and 104% (inactive)	80.5% (inactive) and 91.3% (inactive) and 80.3% (inactive)	81.4% (inactive) and 76.2% (inactive) and 78.5% (inactive)	104% (inactive) and 99.6% (inactive) and 103% (inactive)	88.2% (inactive) and 85.5% (inactive) and 93.1% (inactive)	85.2% (inactive) and 89.3% (inactive)	76.5% (inactive) and 77.6% (inactive) and 73.7% (inactive)	64.2% (inactive) and 61.3% (inactive) and 66.4% (inactive)	50.2% (inactive) and 39.2% (inactive) and 45% (inactive)	75.9% (inactive) and 94.2% (inactive) and 59.2% (inactive)	97.1% (inactive) and 88.3% (inactive) and 100% (inactive)	51.5% (inactive) and 50.1% (inactive) and 57.5% (inactive)	85.3% (inactive) and 38% (inactive) and 25.1% (inactive)		
CC1CCC2(C(=O)O)CCC3(C)C(=CCC4C5(C)CCC(O)C(C)(C)C5CCC43C)C2C1C (centres undefined)	39.3% (inactive) and 46.8% (inactive)	48.5% (inactive) and 83.4% (inactive)	93.3% (inactive)	-8.77% (active) and 87.9% (inactive)	59.3% (inactive) and 84.2% (inactive)	91.6% (inactive) and 104% (inactive)	96.7% (inactive) and 105% (inactive)	56% (inactive) and 101% (inactive)	-49% (active) and 63.1% (inactive)	16.5% (inactive) and 97.3% (inactive)	49% (inactive) and 77.2% (inactive)	263% (inactive) and 102% (inactive)	15.2% (inactive) and 98.2% (inactive)		6.37% (active) and 85.7% (inactive)	-29% (active) and 91.4% (inactive)	59.6% (inactive) and 85.7% (inactive)		84.3% (inactive) and 93.3% (inactive)	-56.5% (active) and -70% (active)
Nc1ccc2c(O)cc(S(=O)(=O)O)cc2c1	86.3% (inactive)		105% (inactive) and 97.8% (inactive)	103% (inactive)	93.5% (inactive)	96.1% (inactive) and 96.6% (inactive)	130% (inactive) and 86.1% (inactive)	126% (inactive) and 105% (inactive)	96.3% (inactive)	105% (inactive)	85.5% (inactive) and 101% (inactive)	94.9% (inactive) and 119% (inactive)	94.3% (inactive) and 95.3% (inactive)	95% (inactive) and 96.6% (inactive)	93.8% (inactive) and 94% (inactive)	88.6% (inactive) and 107% (inactive)	120% (inactive) and 103% (inactive)	104% (inactive) and 113% (inactive)		
OCC1OC(O)C(O)C(O)C1O (centres undefined)	106% (inactive)	110% (inactive)	108% (inactive)	106% (inactive)	103% (inactive)	109% (inactive)	126% (inactive)	120% (inactive)	116% (inactive)	101% (inactive)	102% (inactive)	110% (inactive)	96.9% (inactive)	82.6% (inactive)	104% (inactive)	94% (inactive)	128% (inactive)			
C/C(=C\c1ccccc1)c1ccccn1	99.4% (inactive)	114% (inactive)	116% (inactive)	118% (inactive)	106% (inactive)	106% (inactive)	109% (inactive)	106% (inactive)	123% (inactive)	110% (inactive)	94.7% (inactive)	110% (inactive)	105% (inactive)	68.4% (inactive)	101% (inactive)	117% (inactive)	95.5% (inactive)			
CC(C)NC(=O)N/C=C(\C#N)C(N)=O	100% (inactive)	116% (inactive)	109% (inactive)	92.5% (inactive)	105% (inactive)	104% (inactive)	102% (inactive)	105% (inactive)	108% (inactive)	100% (inactive)	101% (inactive)	92.1% (inactive)	93.4% (inactive)	102% (inactive)	90.9% (inactive)	97.5% (inactive)	92.7% (inactive)			
O=C(CO)C(O)C(O)C(O)C(O)CO (centres undefined)	103% (inactive) and 93.9% (inactive)	107% (inactive) and 100% (inactive)	108% (inactive) and 99.9% (inactive)	105% (inactive) and 109% (inactive)	108% (inactive) and 116% (inactive)	87.8% (inactive) and 85.7% (inactive)	106% (inactive) and 109% (inactive)	110% (inactive) and 109% (inactive)	101% (inactive) and 104% (inactive)	106% (inactive) and 107% (inactive)		111% (inactive) and 117% (inactive)	105% (inactive) and 100% (inactive)	101% (inactive) and 102% (inactive)	99.7% (inactive) and 97.4% (inactive)	109% (inactive) and 119% (inactive)	106% (inactive) and 105% (inactive)			
Cl	104% (inactive)		98.6% (inactive)	105% (inactive)	125% (inactive)	115% (inactive)	120% (inactive)	119% (inactive)	108% (inactive)	102% (inactive)	101% (inactive)	112% (inactive)	100% (inactive)	109% (inactive)	104% (inactive)	108% (inactive)	112% (inactive)	101% (inactive)		
